PubChem BioAssay (NCATS)
Inconclusive results are not listed. Entries that show only a call come without a potency. More than one record can exist for a structure, and the calls need not agree. Activity calls are given as the source filed them. Calls follow the shape of the dose curve; as a rule, active = well fitted curve in the direction sought with a large enough effect; inconclusive = small, poorly fitted or top-dose-only effect, or another doubt; inactive = no such curve, though single readings can be large; an effect the other way counts as inactive or inconclusive.

Experiments:
[1] = qHTS assay to identify small molecule inhibitors of chordoma cells - UCH-2 (AID 1259356); also: potency is read from the fitted curve at half-maximal effect
[2] = P-glycoprotein substrates identified in KB-8-5-11 adenocarcinoma cell line, qHTS therapeutic library screen (AID 1346987); settings: outcome: dose series up to 44.5 µM unless noted; also: nearly all actives have a fitted effect of over 65% in size; also: potency is read from the fitted curve at half-maximal effect
Outline: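 Compounds are pinned in dose-response onto KB-8-5-11 cells (500 cells/well, colchicine-free medium) and left 72 h at 37 degree C. CellTiter-Glo luminescence then yields AC50 values.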

[3] = NS1 protein of Zika virus - qHTS assay to identify small molecule inhibitors in human HEK 293 cells (AID 1347053); also: series mostly up to about 46 µM; nearly all actives have a fitted effect of over 55% in size
Outline: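 Readout was TR-FRET using paired anti-NS1 antibodies after 24 h infection of HEK 293 cells with ZIKV MR766 (MOI = 0.5). Compound preceded virus by 1 h; reduced signal reflects lower NS1 expression.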

[4] = qHTS of pediatric cancer cell lines to identify multiple opportunities for drug repurposing: Primary screen for TC32 cells (AID 1347089); also: nearly all actives have a fitted effect of over 60% in size
Outline: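 Luminescent ATP read-out (CellTiter-Glo) of metabolically active TC32 cells after 48 h exposure. Concentration-response curves came from 11-point (MIPE, 0.78 nM–46 µM) or 8-point (NPC, 0.59 nM–46 µM) primary titrations; follow-up used 11 points.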

[5] = qHTS of pediatric cancer cell lines to identify multiple opportunities for drug repurposing: Primary screen for DAOY cells (AID 1347090); also: series mostly up to about 46 µM; nearly all actives have a fitted effect of over 55% in size
Outline: (§1)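 Eight- or eleven-point concentration series, 48 h treatment at 37 degrees C in growth media; readout CellTiter-Glo luminescence. Potency and efficacy were taken from the concentration-response curves.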

[6] = qHTS of pediatric cancer cell lines to identify multiple opportunities for drug repurposing: Primary screen for SJ-GBM2 cells (AID 1347091)
Outline: as §1

[7] = qHTS of pediatric cancer cell lines to identify multiple opportunities for drug repurposing: Primary screen for A673 cells (AID 1347092); also: nearly all actives have a fitted effect of over 45% in size
Outline: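 Cell viability of A673 measured by CellTiter-Glo ATP luminescence after 48 hours compound exposure. Dilution series spanned 0.78 nM to 46 µM (MIPE, 11-point) or 0.59 nM to 46 µM (NPC, 8-point); bortezomib 2.3 uM positive control.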

[8] = qHTS of pediatric cancer cell lines to identify multiple opportunities for drug repurposing: Primary screen for SK-N-MC cells (AID 1347093); also: series mostly up to about 46 µM
Outline: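 Metabolically active cells were quantified by ATP-dependent luminescence (CellTiter-Glo, 15 min at room temperature) following 48 h treatment. Cells had been plated at 500-1,000 per well and settled for 5 h beforehand.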

[9] = qHTS of pediatric cancer cell lines to identify multiple opportunities for drug repurposing: Primary screen for BT-37 cells (AID 1347094); also: series mostly up to about 57 µM
Outline: (§2)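 Cells seeded at 500-1,000 cells/well in growth media, rested 5 hours at 37 degrees C, 5% CO2, then dosed; MIPE compounds at 11-point (from 0.78 nM) and NPC at 8-point (from 0.59 nM) final concentrations. Viability by CellTiter-Glo luminescence after 48 hours.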

[10] = qHTS of pediatric cancer cell lines to identify multiple opportunities for drug repurposing: Primary screen for NB-EBc1 cells (AID 1347095)
Outline: as §2

[11] = qHTS of pediatric cancer cell lines to identify multiple opportunities for drug repurposing: Primary screen for U-2 OS cells (AID 1347096); also: nearly all actives have a fitted effect of over 50% in size
Outline: (§3)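 Cells (500-1,000/well) in growth media were settled 5 h at 37 degrees C, then given compounds for 48 h. Viability was read as CellTiter-Glo luminescence. Primary runs used MIPE at 11 points (0.78 nM-46 µM) and NPC at 8 points (0.59 nM-46 µM); follow-ups used 11 points.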

[12] = qHTS of pediatric cancer cell lines to identify multiple opportunities for drug repurposing: Primary screen for Saos-2 cells (AID 1347097); also: nearly all actives have a fitted effect of over 40% in size
Outline: as §2

[13] = qHTS of pediatric cancer cell lines to identify multiple opportunities for drug repurposing: Primary screen for SK-N-SH cells (AID 1347098);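 also: DMSO served as neutral control and bortezomib at 2.3 µM as positive control; nearly all actives have a fitted effect of over 65% in size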
Outline: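 Cells (500-1,000/well) rested 5 h, then received compounds for 48 h; metabolically active cells were measured by CellTiter-Glo luminescence. Final concentrations spanned up to 46 µM (MIPE, 11-point) or 0.59 nM-46 µM (NPC, 8-point) in primary screens, 11-point in follow-ups.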

[14] = qHTS of pediatric cancer cell lines to identify multiple opportunities for drug repurposing: Primary screen for NB1643 cells (AID 1347099); also: nearly all actives have a fitted effect of over 50% in size
Outline: as §2

[15] = qHTS of pediatric cancer cell lines to identify multiple opportunities for drug repurposing: Primary screen for LAN-5 cells (AID 1347100)
Outline: as §3

## CNC(=O)c1c(I)c(C(=O)NCC(=O)Nc2c(I)c(C(=O)O)c(I)c(C(=O)NCCO)c2I)c(I)c(N(C)C(C)=O)c1I
[1]
  Potency: inactive
[2]
  Potency: inactive

## O.O.O.O.O.O.O.O=S(=O)([O-])[O-].[Co+2]
[1]
  Potency: inactive
[2]
  Potency: inactive

## O=S(=O)(O)CC(S)CS (stereo not drawn)
[1]
  Potency: inactive
[2]
  Potency: inactive

## CCCCC[C@H](O)/C=C/[C@H]1[C@H](O)CC(=O)[C@@H]1C/C=C\CCCC(=O)O
[1]
  Potency: inactive
[2]
  Potency: inactive

## CCC[C@@H]1C[C@@H](C(=O)N[C@@H]([C@H]2O[C@H](SC)[C@H](O)[C@@H](O)[C@H]2O)[C@H](C)Cl)N(C)C1
[1]
  Potency: inactive
[2]
  Potency: inactive

## C/C(=C\C(=O)OCCCCCCCCC(=O)O)C[C@@H]1OC[C@H](C[C@@H]2O[C@H]2[C@@H](C)[C@H](C)O)[C@@H](O)[C@H]1O
[1]
  Potency: inactive
[2]
  Potency: inactive

## CC1=C[C@H](O)CC(C)(C)[C@H]1/C=C/C(C)=C/C=C/C(C)=C/C=C/C=C(C)/C=C/C=C(C)/C=C/C1=C(C)C[C@@H](O)CC1(C)C
[1]
  Potency: inactive
[2]
  Potency: inactive

## CCOC(=O)[C@H](CS)NCCN[C@@H](CS)C(=O)OCC
[1]
  Potency: inactive
[2]
  Potency: inactive

## O=C(O)CCC(=O)c1ccc(-c2ccccc2)cc1
[1]
  Potency: inactive
[3]
  outcome: inactive
[4]
  outcome: inactive
[5]
  outcome: inactive
[6]
  outcome: inactive
[7]
  Potency: inactive
[8]
  Potency: inactive
[9]
  Potency: inactive
[10]
  outcome: inactive
[11]
  outcome: inactive
[12]
  Potency: inactive
[13]
  outcome: inactive
[14]
  outcome: inactive
[15]
  outcome: inactive

## [O]=[Bi][O][Bi]=[O]
[1]
  Potency: inactive
[2]
  Potency: inactive

## Cc1cc(-c2ccc(N=Nc3c(S(=O)(=O)O)cc4cc(S(=O)(=O)O)cc(N)c4c3O)c(C)c2)ccc1N=Nc1c(S(=O)(=O)O)cc2cc(S(=O)(=O)O)cc(N)c2c1O
[1]
  Potency: 8.2 µM (active)
[2]
  Potency: 9.2 µM (active)

## O=C(OCc1ccccc1)c1ccc(O)cc1
[1]
  Potency: inactive
[2]
  Potency: inactive
[3]
  outcome: inactive
[4]
  outcome: inactive
[5]
  outcome: inactive
[6]
  outcome: inactive
[7]
  Potency: inactive
[8]
  Potency: inactive
[9]
  Potency: inactive
[10]
  outcome: inactive
[11]
  outcome: inactive
[12]
  Potency: inactive
[14]
  outcome: inactive
[15]
  outcome: inactive

## CC[C@H](C)[C@@H]1NC(=O)[C@H](Cc2ccc(O)cc2)NC(=O)[C@@H](N)CSSC[C@@H](C(=O)N2CCC[C@H]2C(=O)N[C@@H](CC(C)C)C(=O)NCC(N)=O)NC(=O)[C@H](CC(N)=O)NC(=O)[C@H](CCC(N)=O)NC1=O
[1]
  Potency: inactive
[2]
  Potency: inactive

## CCCC1C(=O)N2C(N(C)C)=Nc3ccc(C)cc3N2C1=O (stereo not drawn)
[1]
  Potency: inactive
[2]
  Potency: inactive

## CC1CCC(NC(=O)N(CCCl)N=O)CC1 (stereo not drawn)
[1]
  Potency: inactive
[2]
  Potency: inactive

## Cc1ccc(S(=O)(=O)O)cc1C
[2]
  Potency: inactive

## CC(CC=O)CCCC(C)(C)O (stereo not drawn)
[2]
  Potency: inactive

## CC(C)(C)c1ccc(CN2CCN(C(c3ccccc3)c3ccc(Cl)cc3)CC2)cc1 (stereo not drawn)
[2]
  Potency: 23.1 µM (active) and inactive

## Nc1ncnc2c1ncn2[C@H]1CC[C@@H](CO)O1
[2]
  Potency: inactive

## Oc1ccc(Cl)c2c1CCC2
[2]
  Potency: inactive

## Cn1c(=O)c2c(ncn2CCOC(=O)C(C)(C)Oc2ccc(Cl)cc2)n(C)c1=O
[2]
  Potency: 18.4 µM (active)

## CCCOC(=O)c1ccccc1O
[2]
  Potency: inactive

## Nc1nc(/C(=C/CC(=O)O)C(=O)N[C@@H]2C(=O)N3C(C(=O)O)=CCS[C@H]23)cs1
[2]
  Potency: inactive

## CC/C(=C(/CC)c1ccc(OP(=O)(O)O)cc1)c1ccc(OP(=O)(O)O)cc1
[2]
  Potency: inactive

## Cc1cc(-c2ccc(N=Nc3ccc4c(S(=O)(=O)O)cc(S(=O)(=O)O)c(N)c4c3O)c(C)c2)ccc1N=Nc1ccc2c(S(=O)(=O)O)cc(S(=O)(=O)O)c(N)c2c1O
[2]
  Potency: 6.51 µM (active)

## NC(=O)[C@@H]1C[C@]2(NC(=O)NC2=O)c2cc(F)ccc2O1
[2]
  Potency: inactive

## CC1=CC(=C(c2ccc(N)cc2)c2ccc(N)cc2)C=CC1=N
[2]
  Potency: 14.6 µM (active)

## C=N[C@@H](C(=O)N[C@@H]1C(=O)N2[C@@H]1SC(C)(C)[C@@H]2C(=O)O)c1ccccc1
[2]
  Potency: inactive

## NC(=O)c1cc[n+](CC2=C(C(=O)O)N3C(=O)[C@@H](NC(=O)C(c4ccccc4)S(=O)(=O)[O-])[C@H]3SC2)cc1 (stereo partly drawn)
[2]
  Potency: inactive

## Nc1nc(NC2CC2)c2ncn([C@@H]3C=C[C@@H](CO)C3)c2n1
[2]
  Potency: inactive

## CO/N=C(\C(=O)N[C@@H]1C(=O)N2C(C(=O)O)=C(C[N+]3(C)CCCC3)CS[C@H]12)c1csc(N)n1
[2]
  Potency: inactive

## CN1CCCC(CN2c3ccccc3Sc3ccccc32)C1 (stereo not drawn)
[2]
  Potency: inactive

## C=CCN1CCCC1CNC(=O)c1cc(S(N)(=O)=O)cc(OC)c1OC (stereo not drawn)
[2]
  Potency: inactive

## NC(N)=NCC1COC2(CCCCC2)O1 (stereo not drawn)
[2]
  Potency: inactive
